Screening results (PubChem)
HepG2 viability: kills HepG2 cells in TGF-b inhibitor counter-screen; HepG2 CAGA-GFP viability, ATP luminescence, 18 h; Potency, µM (titrated, usually from 46.1 µM), for inactives: at the highest dose activity change, negative = cytotoxicity, hits mostly cytotoxic; actives 0.76% (n = 410,000); AID 588856
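HepG2 CAGA-GFP cells (1000/well, DMEM with 1% FBS) received compound, then TGF-beta at 500 pg/mL final, and were incubated 18 hours at 37 degrees C. Viability was read by CellTiter-Glo luminescence. Media-only wells were set as complete cell-killing and DMSO as no toxicity.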
S2 tox: cell viability loss in ATXN counter-screen; S2 cells (HEK-293 line with an ATXN2-luciferase reporter) viability, CellTiter-Fluor protease fluorescence, 24 h; Potency, µM (doses to about 56.7 µM), hits mostly cytotoxic; actives 0.49% (n = 400,000); note: nearly all actives have a fitted effect of over 40% in size
ATXN2 expr inh: reduces ATXN2 reporter expression in HEK-293 cells; actives 0.72% (n = 360,000); Potency, µM (titrated, usually from 57 µM), for the others: at the highest dose activity change, negative = inhibition, hits mostly inhibitors; HEK-293 ATXN2-luciferase reporter, luminescence, 24 h; AID 1745845; note: % is set by controls: 0 for no effect and ±100 for the full control effect; nearly all actives have a fitted effect of over 55% in size
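qHTS (up to 57 uM final) was run with 24 h compound exposure of reporter cells at 37 °C. Each well was multiplexed: SteadyGlo luminescence measured ATXN2-luciferase expression after a fluorogenic Gly-Phe-AFC viability readout (25 uM final).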
GLP-1R agonist: GLP-1 receptor (human) agonism; P43220; HEK293 GLP-1R CRE-luciferase, luminescence, 4-6 h; cells express a hypersensitive GLP-1R form; Potency, µM (titrated, usually from 45.6 µM), for inactives: top-dose activation, actives largely listed as activators; actives 0.007% (n = 380,000); AID 624172; note: % of control where 0% means no effect
Target sequence (P43220 whole entry, looked up): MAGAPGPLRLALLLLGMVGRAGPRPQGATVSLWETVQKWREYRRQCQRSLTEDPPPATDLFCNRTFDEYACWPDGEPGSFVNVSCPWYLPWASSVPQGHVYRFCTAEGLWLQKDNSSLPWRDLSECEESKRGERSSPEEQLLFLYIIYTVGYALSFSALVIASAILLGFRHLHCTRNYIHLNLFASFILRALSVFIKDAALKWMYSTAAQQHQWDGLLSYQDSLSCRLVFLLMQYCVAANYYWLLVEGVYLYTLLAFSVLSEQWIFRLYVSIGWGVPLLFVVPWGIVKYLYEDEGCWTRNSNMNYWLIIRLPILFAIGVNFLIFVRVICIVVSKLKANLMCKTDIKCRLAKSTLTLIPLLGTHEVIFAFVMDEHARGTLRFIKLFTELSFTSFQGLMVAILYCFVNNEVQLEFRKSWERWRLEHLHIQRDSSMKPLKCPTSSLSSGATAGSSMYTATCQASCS
TGFb SMAD3 inh: inhibitors of TGF-b signaling; HepG2 CAGA-GFP TGF-b/SMAD3 reporter, GFP fluorescence, 18 h; TGF-beta stimulated, 500 pg/mL final; Potency, µM (top dose mostly 46.1 µM), inactives show top-dose activity, negative = inhibition, hits mostly inhibitors; actives 1.2% (n = 410,000); AID 588855; note: % is set by controls: 0 for no effect and ±100 for the full control effect; nearly all actives have a fitted effect of over 65% in size
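HEPG2 CAGA-GFP, 1000 cells/well; 2 h settle, 37 C; cpd via pin tool; TGF-b 500 pg/mL final; 18 h, 37 C; GFP imaging ex488/em500-530; %Activity normalised to -TGF-b and +DMSO controls; CRC fit, curve class.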
GLP-1R inv ag: inverse agonists of human GLP-1 receptor; P43220; HEK293 GLP-1R CRE-luciferase, luminescence, 24 h; GLP-1R form is constitutively active; Potency, µM (series often up to 38.3 µM), inactives show at the top dose activity change, negative = inhibition, actives largely listed as inhibitors; actives 1.6% (n = 410,000); AID 624417; note: % is set by controls: 0 for no effect and ±100 for the full control effect; nearly all actives have a fitted effect of over 55% in size
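HEK293 cells stably co-expressing constitutively active GLP-1R and a cAMP-responsive luciferase reporter were seeded in DMEM with 10% Nu serum, given compounds after 12 h, and incubated 24 h at 37 deg C. Luminescence was then read.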
* marks the source's active call; other numbers are inactive results; i = inactive; ? = inconclusive; . = no result shown; [ ] = dose if it differs, or a comment. In the library only some 3.7% were active in any assay of this set; here they are far more common. Calls come from the whole dose curve; as a rule, active = well fitted curve in the direction sought with a large enough effect; inconclusive = small, poorly fitted or top-dose-only effect, or another doubt; inactive = no such curve, though single readings can be large; an effect the other way counts as inactive or inconclusive. Potency is the fitted concentration of half-maximal effect.

SMILES | HepG2 viability | S2 tox | ATXN2 expr inh | GLP-1R agonist | TGFb SMAD3 inh | GLP-1R inv ag
O=c1[nH]c2ccccc2n1C1CCN(C(CCc2ccccc2)c2nnnn2C2CCCC2)CC1 (configuration not stated) | -30% | ? | 25µM* | 2% | ? | ?
Cc1cccc(C)c1NC(=O)c1cccn(Cc2ccc3c(c2)OC(F)(F)O3)c1=O | 11µM* | i | -25% | 7% | -23% | -9%
C[C@H]1CCCC=CC2C[C@H](O)C[C@@H]2[C@H](O)C=CC(=O)O1 (some centres not stated) | -43% | . | ? | . | 0.13µM* | .
O=C1C=C(N2CC2)c2ccccc2C1=O | -110% | ? | . | -6% | 16µM* | -12%
CC(C)[C@H]1C(=O)N[C@H](CO)Cc2c[nH]c3cccc(c23)N1C | . | . | -1% | . | . | .
CC(N[C@H]1C[C@H]1c1ccccc1)c1ccc2c(c1)OCCO2 (some centres not stated) | . | . | 9% | . | . | .
CCN(CCNc1ccc([N+](=O)[O-])c2cccnc12)S(=O)(=O)c1ccccc1 | -6% | i | 4% | 0% | -18% | 5%
COc1ccccc1CNC(=O)CCC1N=C2c3ccccc3N=C(SCc3cccc(Cl)c3)N2C1=O (configuration not stated) | -22% | . | . | . | ? | 3%
CCOC(=O)[C@]12Cc3cc4ccccc4cc3[C@H]1N(Cc1ccccc1)C(=O)c1ccccc12 | . | 20µM* | ? | -5% | . | ?
Cn1nc(C(C)(C)C)cc1C(=O)N1CCCCC1c1cc(C(=O)Nc2ccc(F)c(Cl)c2)no1 (configuration not stated) | -16% | i | 0% | -7% | ? | 10µM*
Cc1oc(-c2cccc(Cl)c2)nc1CN1CCC(C(=O)NCCCN2CCN(c3ccc(F)cc3)CC2)CC1 | -10% | i | -31% | . | ? | ?
Oc1ccc2c3c1O[C@H]1[C@@H](O)C=C[C@H]4[C@@H](C2)NCC[C@@]341 | . | ? | 53%[116 µM] | . | . | .
COc1cc2c3c(c1OC)Oc1ccc(cc1)C[C@H]1c4c(cc(OC)c(OC)c4Oc4ccc(cc4)C[C@@H]3N(C)CC2)CCN1C | -35% | . | ? | 0% | -10% | ?
CCOC(=O)[C@]12Cc3cc4ccccc4cc3[C@H]1N(Cc1ccccc1)C(=O)c1cc(OC)ccc12 | . | 32µM* | 20µM* | -3% | . | ?
O=C(CF)N(O)c1ccc(C=Cc2ccccc2)cc1 | -40% | ? | ? | -14% | 7.1µM* | ?
N#CSCC(=O)N1c2ccccc2CCc2ccccc21 | -22% | ? | ? | -47% | 25µM* | ?
O=c1c2ccccc2nc(/C=C/c2cccnc2)n1Cc1ccccc1 | 0% | i | -27% | 10% | -2% | 5µM*
CCOC(=O)[C@]12Cc3c(cc(OC)c(OC)c3OC)[C@H]1N(C)C(=O)c1ccccc12 | . | ? | 1% | -21% | . | 7%
CC(C)Oc1cccc(NC(=O)c2cccn(Cc3ccc4c(c3)OC(F)(F)O4)c2=O)c1 | 7% | i | 3% | 0% | 0% | 0%
CCN(CC)CCc1c[nH]c2ccccc12 | . | i | 25%[222 µM] | -6%[147 µM] | . | .
COc1cc2cc(c1Cl)N(C)C(=O)CC(OC(=O)C(C)N(C)C(C)=O)C1(C)OC1C(C)C1CC(O)(NC(=O)O1)C(OC)C=CC=C(C)C2 (configuration not stated) | -1% | ? | -12% | 21% | 0% | -49%
Cc1c(NS(=O)(=O)c2ccccc2)ccc([N+](=O)[O-])c1Cl | -25% | ? | ? | -1% | 11µM* | ?
COc1ccc2c3c1O[C@H]1[C@H](O)CC[C@H]4[C@@H](C2)N(C)CC[C@@]341 | . | i | 3%[116 µM] | . | . | .
CCNC(=O)C[C@@H]1N=C(c2ccc(Cl)cc2)c2cc(OC)ccc2-n2c(C)nnc21 | . | . | 63% | . | . | .
CC(Cc1ccccc1Sc1ccccc1O)N(C)C (configuration not stated) | -20% | i | -22% | -15% | 38% | 7.9µM*
SMILES | HepG2 viability | S2 tox | ATXN2 expr inh | GLP-1R agonist | TGFb SMAD3 inh | GLP-1R inv ag
O=c1c2ccccc2nc(/C=C/c2ccc(O)cc2)n1-c1ccccc1O | -3% | i | 25% | -2% | 2% | ?
CCCCCN1C(=O)c2cc(OC)ccc2[C@@]2(C(=O)OCC)Cc3cc(Cl)ccc3[C@@H]12 | . | 8.9µM* | 7.1µM* | -14% | . | ?
Cc1ccccc1-n1c(/C=C/c2ccc(O)cc2)nc2ccccc2c1=O | -32% | . | . | . | ? | 11µM*
CSc1ccccc1C(=O)C1CCCN(Cc2cccc(C)n2)C1 (configuration not stated) | -36% | i | ? | 4% | ? | 11µM*
COc1ccc(-n2c(/C=C3\C(=O)Nc4ccccc43)nc3ccccc3c2=O)cc1 | -8% | i | -22% | 7% | -1% | -9%
Cc1c(Cl)ccc2sc(N3CCN(C(=O)CCS(=O)(=O)c4ccc(F)cc4)CC3)nc12 | -25% | i | -33% | . | 8.9µM* | ?
CCN(CC)C(=O)N[C@H]1C=C2c3cccc4[nH]cc(c34)C[C@@H]2N(C)C1 | . | i | . | . | . | .
C=CCCC[C@@H]1OC(=O)CNC(=O)C([C@@H](C)CC)NC(=O)[C@@H]2CCCN2C(=O)C([C@@H](C)CC)OC(=O)[C@H](Cc2ccccc2)N(C)C(=O)[C@H](C(C)C)NC(=O)C1(C)C (some centres not stated) | -31% | ? | 32µM* | -1% | 10µM* | ?
CCOC(=O)[C@]12Cc3c(cc(OC)c(OC)c3OC)[C@H]1N(C(C)C)C(=O)c1cc(OC)ccc12 | . | 14µM* | 18µM* | -12% | . | ?
CC(N)C(=O)c1ccccc1 (configuration not stated) | . | . | . | 11%[110 µM] | . | .
CN1C[C@@H]2[C@@H]3C(=O)N(Cc4ccccc4)C(=O)[C@@H]3[C@](Cc3ccccc3)(C1=O)N2C(=O)c1ccc(F)cc1 | 0% | i | 8% | 1% | ? | -11%
CN(C)C(=O)Oc1ccc(OC(=O)N(C)C)cc1 | 9% | i | 4% | -2% | -2% | 5%
CCOC(=O)[C@]12Cc3cc(OC)ccc3[C@H]1N(C(C)C)C(=O)c1cc(OC)ccc12 | . | 14µM* | ? | -14% | . | ?
O=C1CCC[C@@H]2[C@H]3CCCN4CCC[C@@H](CN12)[C@@H]34 | . | . | -1% | . | . | .
CCOc1cccc(=NC2CCCCC2)c2c(C)n(C)c(C)c12 | -10% | ? | ? | -14% | 10µM* | 10µM*
CSCC[C@@H](NC(=O)[C@@H](Cc1ccccc1)NC(=O)CNC(=O)CNC(=O)[C@@H](N)Cc1ccc(O)cc1)C(=O)O | . | . | 5% | . | . | .
COC(=O)C[C@]1(C(=O)OC)CN(C#N)N(c2ccc(Cl)cc2)C12c1ccccc1-c1ccccc12 | -106% | 5.6µM* | 4µM* | -4% | 4µM* | ?
COCCOCCO | . | i | -5%[116 µM] | 0%[96 µM] | . | .
